# Test results reported in PubChem BioAssay (NCATS).
# Results filed as inconclusive are left out. Where a call stands in place of a potency, no number is given. The source made the active and inactive calls. Calls come from the whole dose curve; as a rule, active = well fitted cell-killing curve with a large enough effect; inconclusive = small, poorly fitted or top-dose-only effect, or effect the other way; inactive = no such curve, though single readings can be large or run the other way.
# Test: Quantitative High-Throughput drug screen in 47 multiple myeloma cell lines against the NCATS MIPE library collection: LP1_DSMZ cell viability assay (AID 1918982); note: nearly all actives have a fitted effect of over 35% in size
# Details: LP1 myeloma viability, CellTiter-Glo ATP luminescence, 48 h; series mostly up to 45.8 µM
# Excerpt: PI: Beverly A. Mock Ph.D.
# Laboratory of Cancer Biology and Genetics,
# Center for Cancer Research, National Cancer Institute,
# National Institute of Health, Bethesda, Maryland
# Drug resistance and disease progression are common in multiple myeloma (MM) patients, underscoring the need for new therapeutic combinations. […] We hypothesized that effective combinations would reduce MYC expression and enhance p16 activity. […] These preclinical data identify potentially useful drug combinations for evaluation in drug-resistant MM and reveal potential mechanisms of combined drug sensitivity.
# Described herein is the primary MIPE qHTS used to cherrypick compounds. Validated compounds were then further tested for potential synergistic activiy.
# [1] Peat TJ, Gaikwad SM, Dubois W, Gyabaah-Kessie N, Zhang S, Gorjifard S, Phyo Z, Andres M, Hughitt VK, Simpson RM, Miller MA, Girvin AT, Taylor A, Williams D, D'Antonio N, Zhang Y, Rajagopalan A, Flietner E, Wilson K, Zhang X, Shinn P, Klumpp-Thomas C, McKnight C, Itkin Z, Chen L, Kazandijian D, Zhang J, Michalowski AM, Simmons JK, Keats J, Thomas CJ, Mock BA. Drug combinations identified by high-throughput screening promote cell cycle transition and upregulate Smad pathways in myeloma. Cancer Lett. 2023 Aug 1;568:216284. doi: 10.1016/j.canlet.2023.216284. Epub 2023 Jun 24. PMID: 37356470; PMCID: PMC10408729.
# SEQUENCE No. (e.g., 1, 2, 3, etc.); […] (e.g., Cells, Incubation, Reagent, etc.); VALUE and DESCRIPTION.
# 1; Cells; 5 uL; white, solid bottom 1536-well Greiner assay plate.
# 2; Compounds; 23 nL; Kalypsis pin tool (Wako USA) equipped with a 1536-well pin head to transfer to the assay plates.
# 3; Incubation; 48 hours; 37C incubation.
# 4; Reagent;5uL; CellTiter Glo (Promega).
# 5; Detector; 425V; Luminescence; Viewlux PerkinElmer.
# NOTES (numbers refer to Sequence numbers above)
# 1. The cell-based screening methods employed in this study were like those previously published. Briefly, the corresponding myeloma cell lines were screened in 1,536-well plates with 500 cells, 5-uL per well for inhibition of cell viability (assessed by measuring ATP levels with CellTiterGlo).
# 2. NCATS MIPE 4.0 library of approved and investigational drugs were added using the Kalypsis pin tool. Wells treated with DMSO only for 100% viability and media only for 0% viability were used as controls.
# 3. The assay plates were covered and incubated for 48 hours in a 37C, 5% CO2 incubator with controlled humidity.
# 4. After 48 hours, CellTilter-GloTM luminescent substrate mix (Promega) reagent was added to the assay plate and plates we incubated for 5 min at room temperature.
# 5. Signal was measured as median relative luminescence units on a ViewLux (PerkinElmer) multiplate reader.
# [1] Heske CM, Davis MI, Baumgart JT, Wilson K, Gormally MV, Chen L, Zhang X, Ceribelli M, Duveau DY, Guha R, Ferrer M, Arnaldez FI, Ji J, Tran HL, Zhang Y, Mendoza A, Helman LJ, Thomas CJ. Matrix Screen Identifies Synergistic Combination of PARP Inhibitors and Nicotinamide Phosphoribosyltransferase (NAMPT) Inhibitors in Ewing Sarcoma. Clin Cancer Res. 2017 Dec 1;23(23):7301-7311. doi: 10.1158/1078-0432.CCR-17-1121. Epub 2017 Sep 12. PMID: 28899971; PMCID: PMC6636827.
# Potency is the fitted concentration of half-maximal effect.
row,Compound,Potency
1,C#CCN(C)[C@H](C)Cc1ccccc1,inactive
2,CC1=C2C[C@@H]3[C@@H](CC=C4C[C@@H](O)CC[C@@]43C)[C@@H]2CC[C@]12O[C@H]1C[C@H](C)CN[C@H]1[C@H]2C,inactive
3,C=C(C)[C@H]1Cc2c(ccc3c2O[C@@H]2COc4cc(OC)c(OC)cc4[C@@H]2C3=O)O1,0.264 µM (active)
4,Cn1cc(C2=C(c3cn(C4CCN(Cc5ccccn5)CC4)c4ccccc34)C(=O)NC2=O)c2ccccc21,10.5 µM (active)
5,COC1(CS(=O)c2ccccc2)CCN(CCc2c[nH]c3ccc(F)cc23)CC1 (configuration not stated),inactive
6,C[C@@H]1O[C@@H](O[C@H]2C[C@@H](O)[C@]3(CO)[C@H]4[C@H](O)C[C@]5(C)[C@@H](C6=CC(=O)OC6)CC[C@]5(O)[C@@H]4CC[C@]3(O)C2)[C@H](O)[C@H](O)[C@H]1O,0.0166 µM (active)
7,COc1ccc(C(=O)c2c(C)n(CCN3CCOCC3)c3ccccc23)cc1,inactive
8,COC[C@@H](NC(C)=O)C(=O)NCc1ccccc1,inactive
9,Cc1cccc(C)c1NC(=O)CN1CCCC1=O,inactive
10,N[C@@H](Cc1ccc(N(CCCl)CCCl)cc1)C(=O)O,16.6 µM (active)
11,O=C(O)C(=O)c1cn(Cc2ccccc2)c2ccc(-c3ccc(OC(F)(F)F)cc3)cc12,inactive
12,CCCC(C)(COC(N)=O)COC(=O)NC(C)C (configuration not stated),inactive
13,Cc1sc2c(c1C)C(c1ccc(Cl)cc1)=N[C@@H](CC(=O)OC(C)(C)C)c1nnc(C)n1-2,1.05 µM (active)
14,COc1ccc(C(CN(C)C)C2(O)CCCCC2)cc1 (configuration not stated),inactive
15,O=C1CC[C@@]2(O)[C@H]3Cc4ccc(O)c5c4[C@@]2(CCN3CC2CC2)[C@H]1O5,inactive
16,Cc1cc(SCc2sc(-c3ccc(C(F)(F)F)c(F)c3)nc2C)ccc1OCC(=O)O,16.6 µM (active)
17,CC(C)CC(N(C)C)C1(c2ccc(Cl)cc2)CCC1 (configuration not stated),inactive
18,Fc1ccc(C(OCCN2CCN(CCCc3ccccc3)CC2)c2ccc(F)cc2)cc1,18.7 µM (active)
19,NCC1(CC(=O)O)CCCCC1,inactive
20,CNCC(O)c1ccc(O)cc1 (configuration not stated),inactive
21,CN(C)CCc1ccc(O)cc1,inactive
22,CN1CCN(C(=O)O[C@H]2c3nccnc3C(=O)N2c2ccc(Cl)cn2)CC1,inactive
